Measured values as given in PMC5540273 (PLoS ONE, 2017).

Experiments:
Settings in all cases: concentration: 1 μM, replicates: in singlicate; n = 1
IKK-alpha = test system: T1, IKK-alpha
T1 construct: gene CHUK

IKK-beta = test system: T2, IKK-beta
T2 construct: gene IKBKB

IKK-epsilon = test system: T3, IKK-epsilon
T3 construct: gene IKBKE

INSRR = test system: INSRR
INSR = test system: INSR
IRAK1 = test system: IRAK1
IRAK3 = test system: IRAK3
IRAK4 = test system: IRAK4
ITK = test system: ITK
[1] = test system: JAK1(JH1domain-catalytic)
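Note: KINOMEscan kinase panel screen.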

Row | Structure (SMILES) | %Inh (IKK-alpha) | %Inh (IKK-beta) | %Inh (IKK-epsilon) | %Inh (INSRR) | %Inh (INSR) | %Inh (IRAK1) | %Inh (IRAK3) | %Inh (IRAK4) | %Inh (ITK) | %Inh [1]
1 | CC(C)c1nc(-c2ccc(F)c(NS(=O)(=O)c3c(F)cccc3F)c2)c(-c2ccnc(Nc3ccc(N4CCOCC4)nc3)n2)s1 [GSK1804250] | 0% | 0% | 23% | 2% | 11% | 0% | 3% | 0% | 9% | 17%
2 | CC(C)NCC(Cc1ccccc1)NC(=O)c1cc(Br)c(-c2ccnc3[nH]ccc23)s1.Cl.Cl (stereo not drawn) [GSK1383281] | 0% | 23% | 30% | 0% | 0% | 15% | 2% | 12% | 3% | 35%
3 | CC(=O)Nc1cn2nc(Oc3cccc(NC(=O)c4cccc(C(F)(F)F)c4)c3)ccc2n1 | 0% | 0% | 0% | 0% | 0% | 0% | 44% | 0% | 0% | 32%
4 | CNc1nccc(-c2ccc3c(N)n[nH]c3c2)n1 [GSK2206003] | 90% | 81% | 17% | 0% | 11% | 49% | 49% | 0% | 24% | 0%
5 | Cc1cc(-c2ccnc(Nc3cccc(C#N)c3)n2)cc(C)c1O [GSK1440913] | 61% | 67% | 28% | 23% | 0% | 52% | 82% | 11% | 9% | 0%
6 | CN1CCN(Cc2ccc(NC(=O)Nc3ccc(N(C)c4ccnc(Nc5ccc(CS(C)(=O)=O)cc5)n4)cc3)cc2)CC1.Cl [GW827654] | 29% | 22% | 28% | 0% | 42% | 44% | 66% | 15% | 28% | 61%
7 | Cl.O=C(Nc1ccc(Oc2ccc3[nH]c(NC(=O)c4ccco4)nc3c2)cc1)Nc1cc(C(F)(F)F)ccc1F [GW683134] | 85% | 49% | 0% | 55% | 52% | 20% | 0% | 23% | 8% | 91.2%
8 | CCNc1nccc(-c2c(-c3ccc(F)cc3)ncn2C2CCN(C)CC2)n1 | 0% | 0% | 0% | 100% | 0% | 0% | 21% | 0% | 0% | 0%
9 | Cc1nn2c(=O)cc(N3CCO[C@H](C)C3)nc2n1Cc1cccc(Cl)c1Cl [GSK2373693] | 36% | 81% | 0% | 0% | 4% | 78% | 0% | 25% | 15% | 9%
10 | Cl.N#CCc1ccc(Nc2nccc(Nc3ccc(Oc4ccccc4)cc3)n2)cc1 [GW639905] | 39% | 45% | 14% | 4% | 0% | 42% | 62% | 32% | 0% | 57%
11 | CN(c1ccc2c(c1)nc(NCc1ccccc1)n2C)c1ccnc(Nc2ccc(CS(C)(=O)=O)cc2)n1.Cl [GW811603] | 0% | 0% | 0% | 44% | 10% | 0% | 0% | 0% | 0% | 12%
12 | Cc1ccc(-c2ccc3occ(-c4ccc(S(C)=O)cc4)c3c2)nn1 (stereo not drawn) | 0% | 0% | 0% | 0% | 0% | 0% | 0% | 5% | 0% | 0%
13 | CSc1ccc(NC2=C(c3ccc(Cl)cc3)C(=O)NC2=O)cc1 [SB-317658] | 0% | 0% | 10% | 30% | 4% | 0% | 0% | 0% | 0% | 0%
14 | CN(C)c1ncnc2nc[nH]c12 [SKF-31736] | 23% | 15% | 0% | 9% | 0% | 43% | 0% | 4% | 0% | 0%
15 | CS(=O)(=O)c1cccc(CNc2nc(Nc3ccc4c(c3)CCC(=O)N4)ncc2C(F)(F)F)c1 | 0% | 0% | 48% | 20% | 16% | 0% | 22% | 0% | 0% | 50%
16 | O=C(Nc1c(F)cccc1F)c1cc(C(=O)c2ccccc2F)c[nH]1 [GSK1326180] | 0% | 0% | 0% | 5% | 17% | 0% | 7% | 0% | 0% | 3%
17 | Cc1ccc(O)cc1Nc1ccnc2cc(-c3ccc(CN4CCCCC4)o3)ccc12 [GW557777] | 0% | 0% | 0% | 4% | 0% | 0% | 0% | 0% | 56% | 1%

Row | Structure (SMILES) | %Inh (IKK-alpha) | %Inh (IKK-beta) | %Inh (IKK-epsilon) | %Inh (INSRR) | %Inh (INSR) | %Inh (IRAK1) | %Inh (IRAK3) | %Inh (IRAK4) | %Inh (ITK) | %Inh [1]
18 | COc1cccc(NC(=O)NCCNc2ccnc(Nc3ccc(F)cc3)n2)c1 [GSK1379879] | 0% | 0% | 0% | 0% | 0% | 25% | 14% | 21% | 6% | 23%
19 | Cc1ccc(Nc2ccnc(Nc3ccc(C)c(F)c3)n2)cc1O.Cl [GW582868] | 38% | 18% | 0% | 0% | 0% | 42% | 76% | 25% | 9% | 29%
20 | NCCC(NC(=O)c1cc(Br)c(-c2ccnc3[nH]ccc23)s1)c1ccccc1.O=C(O)C(F)(F)F.O=C(O)C(F)(F)F (stereo not drawn) [GSK1307810] | 52% | 57% | 17% | 0% | 0% | 96.8% | 9% | 0% | 7% | 79%
21 | Nc1ncnc2scc(-c3ccc(NC(=O)Cc4cc(F)ccc4F)cc3)c12.O=C(O)C(F)(F)F [SB-731254-M] | 4% | 0% | 45% | 65% | 15% | 0% | 16% | 0% | 0% | 0%
22 | Nc1cccc(-c2ccc3c(N)n[nH]c3c2)c1 [GSK2193613] | 0% | 0% | 11% | 0% | 0% | 10% | 0% | 0% | 10% | 0%
23 | Cl.Cl.NC(CNC(=O)c1cc(Br)c(-c2ccnc3[nH]ccc23)s1)c1ccccc1 (stereo not drawn) [GSK1322949] | 73% | 69% | 18% | 0% | 9% | 90.4% | 55% | 11% | 31% | 24%
24 | Cc1ccc(O)cc1Nc1ccnc2ccc(C(C)(C)C)cc12 [GW856805] | 52% | 45% | 6% | 18% | 16% | 13% | 0% | 0% | 0% | 2%
25 | COC(=O)Nc1nc2cc(Oc3ccc(NC(=O)Nc4cccc(SC)c4)cc3)ccc2[nH]1.Cl [GW697999] | 35% | 0% | 10% | 0% | 0% | 36% | 24% | 12% | 26% | 2%
26 | Cn1cc(-c2ccc3c(c2)CCN3C(=O)Cc2cc(F)cc(F)c2F)c2c(N)ncnc21 [GSK2634140] | 0% | 12% | 75% | 0% | 0% | 7% | 6% | 0% | 20% | 1%
27 | O=C(O)C(F)(F)F.O=c1[nH]ccc2nc(N[C@@H]3CCNC3)nc(Nc3ccc4c(c3)S(=O)(=O)CC4)c12 [GSK2181306] | 87% | 60% | 61% | 40% | 58% | 98.4% | 0% | 15% | 30% | 89%
28 | O=C(Nc1n[nH]c2nc(-c3ccccc3)ccc12)C1CC1 [SB-708999] | 94% | 66% | 37% | 0% | 0% | 24% | 10% | 14% | 4% | 0%
29 | Cc1cccc(Nc2nc(N[C@H]3CCCC[C@H]3N)ncc2C(N)=O)c1.Cl [GSK986310] | 0% | 11% | 34% | 8% | 26% | 88% | 17% | 86% | 29% | 77%
30 | CCn1cnc2c(NCc3ccccc3)ncnc21 [SKF-96418] | 26% | 19% | 0% | 0% | 2% | 25% | 0% | 0% | 0% | 6%
31 | COc1cccc(CC(=O)N2CCc3cc(-c4cn(C)c5ncnc(N)c45)ccc32)c1 [GSK2608899] | 0% | 60% | 75% | 13% | 9% | 0% | 14% | 0% | 12% | 8%
32 | COc1cccc2c(-c3ccncc3)c(-c3ccc(F)cc3)nn12 [GW468513] | 0% | 14% | 3% | 9% | 11% | 28% | 24% | 7% | 8% | 0%
33 | COC(=O)Nc1nc2ccc(Oc3ccc(NC(=O)Nc4cc(C(F)(F)F)ccc4F)cc3)cc2[nH]1.Cl [GW654607] | 72% | 36% | 17% | 0% | 0% | 21% | 6% | 3% | 0% | 69%
